High-throughput results deposited in PubChem BioAssay by National Center for Advancing Translational Sciences (NCATS).
The list is not random: actives were taken first. Their share in the collection is about 10%.
G9a block = inhibitors of human histone lysine methyltransferase G9a. Q96KQ7. G9a H3K9 monomethylation, AlphaScreen, 2 h. Potency, µM (series often up to 102 µM), for inactives: top-dose activity, negative = inhibition, actives largely listed as inhibitors. 8.8% of 350,000 active; further: potency means the concentration at half of the fitted maximal effect; on the % scale 0 is the no-effect control and ±100 the full control effect; nearly all actives have a fitted effect of over 75% in size
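Using a bead-based AlphaScreen, monomethylated H3K9 product from 2 h room-temperature reactions (G9a 20 nM, peptide 500 nM, SAM 20 uM) was detected with 0.5 ug/mL rabbit anti-H3K9me1 antibody.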
HP1b chromo inh = inhibitors of HP1-beta chromodomain binding to methylated histone tails; P83916; AlphaScreen HP1-beta / biotin-H3K9me3 peptide binding; Potency, µM (series often up to 114 µM), inactives show top-dose activity change, negative = inhibition, hits mostly inhibitors; 0.56% of 390,000 active; AID 540317; further: potency means the concentration at half of the fitted maximal effect; nearly all actives have a fitted effect of over 70% in size
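HP1-beta protein (50 nM final) preincubated 30 min at room temperature with biotinylated H3(1-18)K9me3 peptide (50 nM) in PBS pH 7.4, 0.01% Tween-20, then compound added for 30 min. AlphaScreen streptavidin donor/nickel chelate acceptor beads (10 ug/mL final), 30 min dark, luminescence read.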
CtBP-E1A blk = CtBP/E1A binding inhibition; AID 651724; 0.49% of 340,000 active; AlphaScreen GST-E1A/His-CtBP binding, 1536-well; hits give low values; activity change, % (no concentration beside the values); in the data active means activity change below about -65%; inconclusive means mostly about -30% to -63%; further: on the % scale 0 is the no-effect control and ±100 the full control effect
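Steps: dispense buffer (Tris pH 8.0, NaCl 300 mM, TCEP 1 mM, BSA, Tween 20); add 5X protein mix (GST-E1A, His-CtBP, 125 nM each); pin 23 nL compound; 2 h at 37 °C, dark; add 5X beads (50 ug/mL); 1 h; read.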
JMJD2A Tudor inh = blocks the human JMJD2A Tudor domain | O75164 | AlphaScreen JMJD2A-Tudor / H3K4me3 peptide binding | Potency, µM (titrated, usually from 114 µM), for the others: top-dose activity change, negative = inhibition, most hits filed as inhibitors | 4.4% of 390,000 active; further: potency means the concentration at half of the fitted maximal effect; on the % scale 0 is the no-effect control and ±100 the full control effect; nearly all actives have a fitted effect of over 50% in size
Six1-Eya2 blk = Six1/Eya2 interaction inhibition; AID 651725; Q15475+O00167; AlphaScreen GST-Six1/His-Eya2 binding, biochemical; hits give low values; 0.56% of 360,000 active; activity change, % (test concentration not listed); in the data active means activity change below about -65%; inconclusive means mostly about -30% to -63%; further: on the % scale 0 is the no-effect control and ±100 the full control effect
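AlphaScreen with GST-Six1 and His-Eya2 (5X mix: 250 nM and 500 nM), glutathione donor and nickel acceptor beads; buffer 50 mM Tris pH 8.0, 300 mM NaCl, 1 mM TCEP; 1 h at 37 C in the dark.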
BAZ2B inh = BAZ2B (human) inhibition | Q9UIF8 | AlphaScreen BAZ2B-H3K14Ac peptide displacement | Potency, µM (highest dose often 114 µM), for the others: at the top dose activity change, negative = inhibition, usual class: inhibitors | 4.4% of 360,000 active | AID 504333; further: potency means the concentration at half of the fitted maximal effect; on the % scale 0 is the no-effect control and ±100 the full control effect; nearly all actives have a fitted effect of over 60% in size
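AlphaScreen displacement: compounds (up to 110uM) incubated 30 min at room temperature with a preformed 50 nM BAZ2B/50 nM biotinylated H3K14Ac peptide complex in PBS pH 7.4 with Tween-20. Donor and acceptor beads at 10 ug/mL final added, 20 min light-protected before reading.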
* marks the source's active call; other numbers are inactive results; ? = inconclusive; · = no result given; ! = not confirmed by another sample; [ ] = dose if it differs, or a comment. Unless noted, the call rests on the fitted dose curve; in most records, active means well fitted inhibition curve with a large enough effect; inconclusive means small, poorly fitted or top-dose-only effect; inactive means no such curve, though single readings can be large or run the other way.

SMILES	G9a block	HP1b chromo inh	CtBP-E1A blk	JMJD2A Tudor inh	Six1-Eya2 blk	BAZ2B inh
COc1ccc(-c2cn3c(n2)sc2cc(C(=O)NC(C)C45CC6CC(CC(C6)C4)C5)ccc23)cc1 (stereo not drawn)	1%[59 µM]	34%	·	1%	·	1%
CCCN1CCC(=O)N(CCO)CC1	45µM*	27%	7	-19%	13	-11%[57.1 µM]
COCCCNC(=O)CCCn1c(SCC(=O)c2ccc(Br)cc2)nc2c(sc3ccccc32)c1=O	-45%[59 µM]	0%	·	-29%	·	?
CCOC(=O)N1CCN(c2ncnc3c2[nH]c2ccc(F)cc23)CC1	7%[59 µM]	25%	-9	3%	-5	-3%
COc1ccc(Cl)cc1S(=O)(=O)N1CCN(Cc2cccc(F)c2)CC1	3%[59 µM]	43%	·	-17%	·	2%
Cc1cccc(NC(=O)CSc2nnc(-c3ccncc3)n2CC2CCCO2)c1 (stereo not drawn)	13%[59 µM]	14%	19	-4%	1	-1%
Cc1cccc(N2C(=O)C(CC(=O)Nc3cccc(F)c3)N(Cc3cccs3)C2=O)c1 (stereo not drawn)	-16%[59 µM]	50%	·	-5%	·	-14%
CN=c1scc(-c2ccccc2F)n1/N=C(\C)c1cccnc1	16µM*	?	?	16µM*	-24	35µM*
Cc1ccc(NC2CCCN(C(=O)c3ccccc3N3CCOCC3)C2)cc1C (stereo not drawn)	?	27%	-1	-21%	-2	-33%
COCCCNC(=O)c1cc(S(=O)(=O)N2CCOCC2)ccc1SCc1cccc(OC)c1OC	32µM*	16%	-11	-3%	14	5%
CC(=O)Oc1cc(C(=O)OCC(=O)N2CCc3ccccc3C2)cc(OC(C)=O)c1OC(C)=O	·	?	-12	1.6µM*	-3	·
CC(=O)/C(=N\Nc1ccccc1Cl)Sc1cccc2cccnc12	18%[59 µM]	-13%	-92*	-26%	-89*	2%
COc1cc(OC)c(NC(=O)C2CCN(S(=O)(=O)c3ccc4c(c3)oc(=O)n4C)CC2)cc1Cl	2%[59 µM]	33%	·	-15%	·	-15%
CCCCC(=O)NNC(=S)NC(=O)c1ccc(C)cc1	11µM*	14%	-3	-13%	-4	6%
O=[N+]([O-])c1ccc(C2CCCC/C2=N/O)c([N+](=O)[O-])c1 (stereo not drawn)	-3%	13%	0	0%	7	-15%
O=S(=O)(c1ccc2c(c1)OCO2)N1CCN(S(=O)(=O)c2c(F)cccc2F)CC1	·	·	·	-17%	·	·
CCOC(=O)N/N=C(C)/C=C/c1ccco1	11µM*	42%	4	-13%	-2	3%
CC(=O)C1=C(C)NC(SCC(=O)c2cc(Cl)ccc2Cl)=C(C#N)C1c1ccco1 (stereo not drawn)	32µM*	-3%	-1	?	-14	2%
Cc1nc(SCC(=O)NC(=O)NCc2ccco2)nc(C)c1C	50µM*	12%	-2	-28%	-6	?
O=C(NC1CCCCCC1)c1c2c(nc3ccccc13)CCN(Cc1ccccc1)C2	1.4µM*	28%	0	-10%	-13	-5%
O=C(OCc1nc2scc(-c3ccccc3)c2c(=O)[nH]1)c1cccc([N+](=O)[O-])c1	40µM*	?	-26	?	-7	-2%
COc1cc(NC(=O)c2cc(C3CC3)nc3c2c(C)nn3-c2ccc(C)cc2)cc(OC)c1	6%[59 µM]	56%	·	0%	·	17%[57.1 µM]
Nc1ccc(N2CCN(c3ccc(F)cc3)CC2)cc1	·	?	-11	?	14	35µM*
CCOC(=O)c1sc2nc3c(SCC(=O)O)cc(C(=O)c4ccccc4O)cn3c(=O)c2c1C	32µM*	?	1	10µM*	6	16µM*
Cc1c(C)n(Cc2ccccc2)c2ccc(C(=O)N3CCN(c4ccccc4)CC3)cc12	?	?	·	14µM*	·	?
SMILES	G9a block	HP1b chromo inh	CtBP-E1A blk	JMJD2A Tudor inh	Six1-Eya2 blk	BAZ2B inh
CN(C)c1ncnc2c1NC1=C(S2)C(=NCCCC(=O)O)CC(C)(C)C1	?	30%	3	-18%	-8	?
CCc1ccccc1NC(=O)c1cc(-c2ccco2)on1	40µM*	14%	5	-4%	4	2%
Cc1c(CNC2CCCCCC2)c(C(=O)O)c(C)n1Cc1ccc(F)cc1Cl	-1%[59 µM]	41%	·	-18%	·	-6%
O=C(O)c1cccc(-c2ccc(/C=N/Nc3nn[nH]n3)o2)c1	45µM*	15%	19	56µM*	?	56µM*
CC(=O)c1cccc(NC(=O)CCCOc2ccc(C)cc2)c1	-2%[59 µM]	0%	6	-1%[57.1 µM]	7	6%
Cc1oc2ncnc(N3CCOCC3)c2c1C(=O)N1CCN(c2cccc(C(F)(F)F)c2)CC1	-3%[59 µM]	33%	·	-16%	·	7%[57.1 µM]
O=C(O)CC1C(=O)NCCN1CCCc1ccccc1 (stereo not drawn)	28µM*	25%	5	-20%	0	1%
Clc1cccc(N/N=C(\Cc2nc3ccccc3[nH]2)c2ccccc2)c1	25µM*	2%	-4	?	-9	-29%
COc1ccc(S(=O)(=O)Nc2ccc(O)c(Sc3ncn[nH]3)c2)cc1	13µM*	-1%	-5	-15%	-1	-7%
COc1ccc(N2CCN(C(=O)c3ccccc3)CC2)c([N+](=O)[O-])c1	?	-14%	-8	-27%	-3	-33%
CCOC(=O)Cn1c(=O)oc2cc(S(=O)(=O)NCc3ccc(F)cc3)ccc21	6%[59 µM]	45%	·	3%	·	4%[57.1 µM]
CCC1(c2ccccc2)NC(=S)N(c2ccc(C)c(C)c2)N1 (stereo not drawn)	7.9µM*	17%	13	?	-16	?
COc1ccc(/C=N\NC(=O)c2cc(O)c(O)c(O)c2)cc1CN1CCN(c2ccc(F)cc2)CC1	7.1µM*	?	?	56µM*	?	35µM*
COc1ccc(-c2n(CC(=O)OC3CC(C)CCC3C(C)C)c3ccccc3[n+]2C)cc1 (stereo not drawn)	1.1µM*	24%	0	-11%	11	?
COc1ccc(NC(=O)CCCN2C(=O)CCn3nc(-c4cn(C)c5ccccc45)cc32)cc1	-8%[59 µM]	10%[57 µM]	·	-22%	·	-14%
COc1ccc(NC(=O)CSC2=Nc3ccccc3C3=NC(CCC(=O)NCc4ccc(F)cc4)C(=O)N23)cc1Cl (stereo not drawn)	-8%[59 µM]	18%	·	-17%	·	-13%
Cc1ccc(S(=O)(=O)Nc2c(C)nc3nc(C)[nH]n3c2=O)cc1	79µM*	-6%	-13	?	1	10%
Cc1cc(-n2c(C)cc(C(=O)CSc3nncn3C(C)C)c2C)no1	56µM*	14%	1	-26%	0	-32%
COc1ccc2[nH]c(=O)c(CN(C(=O)c3cccc(Cl)c3)c3ccccc3OC)cc2c1	14µM*	15%	·	-12%	·	-10%
O=C1c2[nH]nc(-c3ccccc3O)c2C(c2ccc(Cl)cc2)N1CCc1ccccc1 (stereo not drawn)	9%[59 µM]	56%	·	-4%	·	-5%
Cc1nn(C)c(Cl)c1S(=O)(=O)N(Cc1ccco1)c1ncnc2nc[nH]c12	·	-3%	·	-28%	·	·
